This note sets out measurements from PubChem BioAssay.

In one test the target is Albumin (Bos taurus) (UniProt P02769). Briefly: bovine serum albumin binders on microarray, profiling panel, artefact control for SMM control protein annotation, biochemical, small-molecule microarray, Alexa647 label, 635/667 nm fluorescence (AID 1118).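 Note: score merges 667 nm emission intensity and signal-to-noise per printed compound spot.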 The settings on record: BSA-A647 binding, fluorescence 635 nm, higher = more signal.
Albumin (Bos taurus), sequence (P02769 whole entry, looked up): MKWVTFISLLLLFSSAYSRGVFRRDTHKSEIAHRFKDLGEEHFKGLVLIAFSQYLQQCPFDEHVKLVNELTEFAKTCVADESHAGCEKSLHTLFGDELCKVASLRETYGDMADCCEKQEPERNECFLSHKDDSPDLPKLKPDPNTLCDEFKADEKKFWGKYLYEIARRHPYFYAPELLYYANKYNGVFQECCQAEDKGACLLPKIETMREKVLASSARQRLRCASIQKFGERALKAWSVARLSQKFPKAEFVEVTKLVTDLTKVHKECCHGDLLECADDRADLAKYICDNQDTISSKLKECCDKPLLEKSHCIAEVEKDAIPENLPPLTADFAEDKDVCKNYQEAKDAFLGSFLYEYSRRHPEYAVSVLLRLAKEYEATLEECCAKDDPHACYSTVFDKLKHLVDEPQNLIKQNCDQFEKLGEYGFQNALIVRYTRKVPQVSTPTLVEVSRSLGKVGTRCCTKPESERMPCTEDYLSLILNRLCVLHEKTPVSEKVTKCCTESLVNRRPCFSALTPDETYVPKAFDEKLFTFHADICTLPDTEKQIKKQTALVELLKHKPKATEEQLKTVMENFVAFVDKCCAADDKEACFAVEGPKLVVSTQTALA
The nature of test [1]: small-molecule microarray binders of probe aXIP, primary screen, biochemical, NeuroSMM set, 635/667 nm fluorescence (AID 1119).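 Note: probe is the protein aXip251-270 applied at 1 µg/mL to compound-printed slides; binding of probe to printed compounds measured as 667 nm fluorescence plus signal to noise.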 The conditions noted are these: higher = more signal, called active from +8 up or from −8 down.
The nature of test [2]: small-molecule binders of probe aNOTCH3, primary screen, biochemical, small-molecule microarray, 635/667 nm fluorescence (AID 1120).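 Note: probe is a biotin-tagged antibody raised against NOTCH3 rather than NOTCH3 protein; score merges spot fluorescence near 667 nm with spot signal to noise.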 The conditions noted are these: higher = more signal.
Test [3] is described as follows: small-molecule binders of probe aNOTCH2, primary screen, biochemical, small-molecule microarray, 635/667 nm fluorescence (AID 1121).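 Note: score merges feature fluorescence read at 667 nm with its signal to noise.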 The settings on record: higher = more signal.
The target in test [4] is Carbonic anhydrase 2 (Homo sapiens) (UniProt P00918). Description: CAII small-molecule binders, profiling panel, biochemical, small-molecule microarray, Alexa647-labelled CAII (AID 1122). The settings on record: CAII-A647 binding fluorescence, higher = more signal.
A short description of test [5]: COS7 lysate on small-molecule microarray, probe aHis, 635 nm (AID 1123).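 Note: z-score combines 667nm fluorescence intensity with signal-to-noise per printed compound spot.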 The conditions noted are these: COS7 cell lysate, fluorescence, higher = more signal.
A short description of test [6]: compound binding in COS7 lysate, probe aLAP1, primary screen, cell lysate, small-molecule microarray (AID 1124).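 Note: lysate comes from COS7 cells expressing LAP1 and is applied at 0.3 µg/mL; score merges spot fluorescence near 667 nm with signal-to-noise over triplicate slides.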 The conditions noted are these: probe aLAP1, fluorescence, higher = more signal.
A further test deals with Sam68 (KHDRBS1). Description: Sam68 small-molecule binders, primary screen, biochemical, small-molecule microarray, 635 nm fluorescence (AID 1125).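 Note: score merges 667 nm channel intensity with signal to noise over triplicate slides.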 The conditions noted are these: small-molecule microarray binding, higher = more signal.
Test [7] deals with Chordin-like protein 2 (CHRDL2). Description: CHRDL2 small-molecule binders, primary screen, biochemical, small-molecule microarray, 635 nm fluorescence (AID 1126).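 Note: printed compound slides probed with Chrdl2 protein at 4 µg/mL for 1 h at 4 C; score merges 667 nm emission intensity with signal to noise over three replicate slides.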 The conditions noted are these: small-molecule microarray binding, fluorescence 635 nm; higher = more signal.
Test [8] addresses Concanavalin-A (Canavalia ensiformis) (UniProt P02866). Description: ConA small-molecule binders, primary screen, artefact control for SMM control protein annotation, biochemical, small-molecule microarray, Alexa647 label, 635 nm (AID 1127).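 Note: z combines 667 nm emission intensity with signal-to-noise across three replicate slides.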 The conditions noted are these: ConA-A647 binding fluorescence, higher = more signal.
Test [9] can be described thus: anti-His antibody binders, primary screen, artefact control for SMM control protein annotation, biochemical, small-molecule microarray, 635 nm fluorescence (AID 1128).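 Note: score merges feature fluorescence with signal-to-noise for each printed compound spot.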 The settings on record: anti-His Alexa647 antibody binding, higher = more signal.
Test [10] relates to Human papillomavirus type 1a E7 protein (residues 1-88). Briefly: HPV1a E7 small-molecule binders, primary screen, biochemical, small-molecule microarray, residues 1-88, 635 nm (AID 1129). The conditions noted are these: small-molecule microarray binding, fluorescence 635 nm; higher = more signal.
Test [11] deals with Focal adhesion kinase 1 (Homo sapiens) (UniProt Q05397). Briefly: small-molecule microarray binders of FAK, primary screen, biochemical, 635/667 nm fluorescence, BSA, DTT (AID 1130).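 Note: composite of spot emission at 667 nm and signal to noise over triplicate slides.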 The settings on record: PTK2 binding, 635 nm fluorescence, higher = more signal.
Focal adhesion kinase 1 (Homo sapiens), sequence (Q05397 whole entry, looked up): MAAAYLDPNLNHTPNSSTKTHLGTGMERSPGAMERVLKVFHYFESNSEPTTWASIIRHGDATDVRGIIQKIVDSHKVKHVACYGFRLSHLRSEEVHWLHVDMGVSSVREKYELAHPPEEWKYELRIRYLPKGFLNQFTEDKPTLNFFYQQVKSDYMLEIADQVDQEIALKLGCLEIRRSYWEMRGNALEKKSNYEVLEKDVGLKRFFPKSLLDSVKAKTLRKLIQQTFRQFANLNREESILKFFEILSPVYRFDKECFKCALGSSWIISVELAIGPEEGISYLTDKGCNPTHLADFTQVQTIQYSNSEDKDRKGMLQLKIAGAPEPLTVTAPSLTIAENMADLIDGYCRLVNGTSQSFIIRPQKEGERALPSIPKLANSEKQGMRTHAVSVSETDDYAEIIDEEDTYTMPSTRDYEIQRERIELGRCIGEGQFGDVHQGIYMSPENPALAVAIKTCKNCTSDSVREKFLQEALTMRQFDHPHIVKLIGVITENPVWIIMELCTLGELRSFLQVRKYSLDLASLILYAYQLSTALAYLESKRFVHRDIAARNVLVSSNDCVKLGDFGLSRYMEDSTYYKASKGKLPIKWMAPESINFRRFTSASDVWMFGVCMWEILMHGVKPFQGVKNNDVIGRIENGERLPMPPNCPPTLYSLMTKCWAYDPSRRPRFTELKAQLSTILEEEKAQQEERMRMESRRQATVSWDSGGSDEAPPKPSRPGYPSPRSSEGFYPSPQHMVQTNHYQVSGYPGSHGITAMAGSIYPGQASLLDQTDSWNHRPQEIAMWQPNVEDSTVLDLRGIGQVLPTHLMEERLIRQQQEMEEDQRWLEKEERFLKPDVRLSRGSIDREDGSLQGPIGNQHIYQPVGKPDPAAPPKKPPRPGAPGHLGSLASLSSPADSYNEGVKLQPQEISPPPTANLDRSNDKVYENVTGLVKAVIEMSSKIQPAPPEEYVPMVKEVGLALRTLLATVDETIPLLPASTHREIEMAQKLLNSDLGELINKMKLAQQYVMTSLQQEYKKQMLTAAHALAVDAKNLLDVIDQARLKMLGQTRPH
Test [12] has as its system Fibrinogen (Alexa647-labelled). Briefly: fibrinogen binders on compound microarrays, profiling panel, artefact control for SMM control-protein annotation, biochemical, small-molecule microarray, 635/667 nm fluorescence (AID 1131).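 Note: z-score merges 667 nm fluorescence with per-spot signal-to-noise over triplicate slides.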 The settings on record: fibrinogen-A647 binding fluorescence, higher = more signal.
Test [13] has as its target Follistatin (Homo sapiens) (UniProt P19883). Briefly: follistatin binders on small-molecule microarrays, primary screen, biochemical, small-molecule microarray, 635/667 nm fluorescence (AID 1132). The conditions noted are these: FST binding, 635 nm fluorescence, higher = more signal.
In test [14] the target is Fibroblast growth factor 2 (Homo sapiens) (UniProt P09038). Description: FGF2 binders on small-molecule microarrays, primary screen, biochemical, small-molecule microarray, 635/667 nm fluorescence (AID 1133). The settings on record: small-molecule microarray binding, FGF2, fluorescence 635/667; higher = more signal.
Fibroblast growth factor 2 (Homo sapiens), sequence (P09038 whole entry, looked up): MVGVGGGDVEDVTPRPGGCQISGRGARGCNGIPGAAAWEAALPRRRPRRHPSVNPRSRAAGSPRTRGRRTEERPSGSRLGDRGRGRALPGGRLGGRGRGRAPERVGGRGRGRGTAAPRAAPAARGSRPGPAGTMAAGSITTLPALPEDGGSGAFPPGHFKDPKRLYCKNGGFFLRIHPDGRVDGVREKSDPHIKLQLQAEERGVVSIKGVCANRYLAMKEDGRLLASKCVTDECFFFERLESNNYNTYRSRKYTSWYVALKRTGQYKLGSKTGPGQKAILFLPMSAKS
A short description of test [15]: mitochondrial membrane potential change in A549 cells, profiling panel, cell-based, JC-1 fluorescence, basal, 24 h, 100 nL (AID 1138).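 Note: A549 lung adenocarcinoma cells under basal conditions with no added stimulus; test concentration not given here.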 The settings on record: higher = more signal.
Another test deals with Lefty1. Briefly: Lefty1 binders on small-molecule microarrays, primary screen, biochemical, small-molecule microarray, 635/667 nm fluorescence (AID 1139). The conditions noted are these: small-molecule microarray binding, fluorescence 635/667; higher = more signal.
The subject of test [16] is wheat germ agglutinin (Triticum aestivum), Alexa647-labelled. Description: wheat germ agglutinin binders on compound microarrays, profiling panel, artefact control for SMM control-protein annotation, biochemical, small-molecule microarray, 635/667 nm fluorescence (AID 1140).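 Note: score merges 667 nm feature emission with signal to noise over triplicate slides.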 The settings on record: WGA-A647 binding, 635 nm fluorescence, higher = more signal.
In test [17] the target is Luciferin 4-monooxygenase (Photinus pyralis) (UniProt P08659). Briefly: firefly luciferase enzyme inhibitors, primary screen, biochemical, luminescence, purified enzyme, 2006 set (AID 1141).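 Note: cell-free assay with purified firefly luciferase at 100 ng per well in PBS; test concentration not given here.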 The settings on record: SteadyGlo luminescence, 30 min, higher = more signal, called active from +8 up or from −8 down.
Luciferin 4-monooxygenase (Photinus pyralis), sequence (P08659 whole entry, looked up): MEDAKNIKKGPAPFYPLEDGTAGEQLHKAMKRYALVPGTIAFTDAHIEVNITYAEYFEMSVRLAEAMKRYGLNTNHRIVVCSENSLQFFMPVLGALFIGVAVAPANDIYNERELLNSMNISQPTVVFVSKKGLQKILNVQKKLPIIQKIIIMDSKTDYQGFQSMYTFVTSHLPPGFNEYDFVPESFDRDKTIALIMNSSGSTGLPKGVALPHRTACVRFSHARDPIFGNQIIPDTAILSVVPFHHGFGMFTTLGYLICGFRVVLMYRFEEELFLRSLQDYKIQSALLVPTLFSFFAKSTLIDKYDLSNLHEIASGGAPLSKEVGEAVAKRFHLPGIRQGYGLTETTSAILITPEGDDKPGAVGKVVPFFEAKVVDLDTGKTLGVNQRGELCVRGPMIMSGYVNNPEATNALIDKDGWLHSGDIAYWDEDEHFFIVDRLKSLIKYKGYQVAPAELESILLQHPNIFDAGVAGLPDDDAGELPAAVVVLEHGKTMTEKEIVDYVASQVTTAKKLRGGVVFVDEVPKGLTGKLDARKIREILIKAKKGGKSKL

The source made the active and inactive calls.

Follistatin (Homo sapiens), sequence (P19883 whole entry, looked up): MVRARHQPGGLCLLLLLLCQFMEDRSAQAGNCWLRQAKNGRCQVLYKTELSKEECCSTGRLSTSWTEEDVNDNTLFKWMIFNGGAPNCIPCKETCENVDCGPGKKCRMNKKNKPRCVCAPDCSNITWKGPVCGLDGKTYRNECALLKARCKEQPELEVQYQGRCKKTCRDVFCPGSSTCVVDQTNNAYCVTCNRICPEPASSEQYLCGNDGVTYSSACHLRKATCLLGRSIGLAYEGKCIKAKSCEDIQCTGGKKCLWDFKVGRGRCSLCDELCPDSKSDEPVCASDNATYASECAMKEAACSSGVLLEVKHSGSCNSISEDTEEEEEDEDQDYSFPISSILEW
Concanavalin-A (Canavalia ensiformis), sequence (P02866 whole entry, looked up): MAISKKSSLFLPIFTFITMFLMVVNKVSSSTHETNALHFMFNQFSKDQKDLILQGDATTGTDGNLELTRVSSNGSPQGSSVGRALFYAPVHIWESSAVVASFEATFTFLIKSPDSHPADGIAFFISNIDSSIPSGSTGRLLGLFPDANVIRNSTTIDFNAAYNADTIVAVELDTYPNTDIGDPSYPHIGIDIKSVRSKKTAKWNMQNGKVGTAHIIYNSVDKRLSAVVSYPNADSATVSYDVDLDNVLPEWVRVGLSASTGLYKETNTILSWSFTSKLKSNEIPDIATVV

For the compound `COCCOC(=O)N1C(=O)[C@@]2(c3cc(C#CCNC(N)=O)ccc31)[C@H](C(N)=O)[C@H]1C(=O)O[C@H](c3ccccc3)[C@H](c3ccccc3)N1[C@@H]2c1ccccc1OCCO`, the composite z-score with Albumin (Bos taurus) was determined as 0.222; in test [2], 0.133; in test [3], 0.0065; in test [4], 0.3; in [5], 1.4; in test [6], 0.521. The composite z-score worked out at 1.05 in the test on Sam68 (KHDRBS1); 0.743 in test [7]; 1.06 in [8]; 0.193 in test [9]; 0.956 in test [10]; 0.538 in test [11]. For the same compound, the composite z-score was found to be 0.834 in [12]; 1.38 in test [13]; 1.5 in test [14]; 0.684 in the test on Lefty1; 0.403 in test [16]. The composite Z-score in test [1] is -0.327 (inactive). In addition, the z-score in test [15] was -1.17; in [17], -1.07 (inactive).

Turning to `COCCCNC(=O)[C@@H]1c2ccccc2C(=O)N(C(C)C)[C@H]1c1ccc(CO)cc1`, the composite z-score in the test with Albumin (Bos taurus) is 0.0913; in test [2], 0.0577; in test [3], -0.125; in test [4] it was 0.25; in test [5], -0.756; in test [6] it was -0.366. The composite z-score in the test on Sam68 (KHDRBS1) was 0.0457; in test [7] it was -0.0306; in [8], 0.856; in test [9], -0.255; in test [10], -0.264; in test [11], 0.37. Further, the composite z-score in test [12] is -0.335; in test [13] it was 0.681; in test [14] it was 0.105; in the test on Lefty1, -0.109; in test [16], -0.199. In test [1], the composite Z-score was 0.0178 (inactive). Further, the figures for the z-score in test [15] and in test [17] were 0.448 and -0.604 (inactive), respectively.

For `NC(=O)[C@H]1[C@@H]2C(=O)O[C@@H](c3ccccc3)[C@@H](c3ccccc3)N2[C@@H](c2ccc(OCCO)cc2)[C@]12C(=O)Nc1ccc(C#CCCO)cc12`, the composite z-score came out at 0.586 with Albumin (Bos taurus); 0.0203 in [2]; 0.0252 in test [3]; 0.537 in test [4]; 1.26 in [5]; 0.204 in test [6]. The composite z-score in the test on Sam68 (KHDRBS1) amounted to 1.16; in [7] it was 0.0273; in test [8], 1.07; in test [9], 0.92; in test [10] it was 1.18; in test [11], 0.798. Moreover, the composite z-score in test [12] was 0.746; in test [13] it was 1.13; in test [14] it was 0.35; in the test on Lefty1, 0.551; in test [16], 0.9. In [1], the composite Z-score is 0.988 (inactive). The z-score in test [15] is -0.262; in [17], -1.05 (inactive).

As for `CC(C)[Si](C#C[Si](C(C)C)(C(C)C)C(C)C)(O[C@H](c1ccccc1)c1cn(Cc2ccccc2)nn1)C(C)C`, the composite z-score with Albumin (Bos taurus) was -0.0062; in [2], 0.143; in [3], -0.146; in test [4] it was 0.237; in test [5] it was -0.366; in [6], -0.0307. The composite z-score in the test on Sam68 (KHDRBS1) is 1.02; in test [7], 0.511; in test [8], 0.135; in test [9], 0.259; in [10], 0.733; in test [11], 0.23. In addition, the composite z-score was found to be 0.436 in test [12]; 0.532 in test [13]; 0.2 in test [14]; 0.635 with Lefty1; 0.212 in [16]. In addition, in test [1], the composite Z-score is -0.058 (inactive). Besides, the z-score in test [15] is 0.238; in [17], 0.87 (inactive).

For the compound `C=C[C@@H](CO)N(Cc1ccc(OC)cc1)S(=O)(=O)c1ccc(Br)cc1`, the composite z-score with Albumin (Bos taurus) is 0.131; in test [2], -0.147; in test [3], -0.0078; in test [4], 0.352; in test [5], 0.31; in test [6], -0.345. Moreover, the composite z-score was determined as 0.388 in the test with Sam68 (KHDRBS1); 0.231 in [7]; 0.241 in [8]; 1.53 in test [9]; 0.687 in test [10]; 0.188 in [11]. Also, the composite z-score in [12] was -0.0952; in test [13], 0.351; in test [14] it was 0.965; with Lefty1 it was -0.327; in [16] it was 0.316. In [1], the composite Z-score is -0.0461 (inactive). Also, the z-score in test [15] is 0.739; in test [17], 0.356 (inactive).
